According to PubChem BioAssay (NCI):
Where “and” joins values, the source holds several entries; their conditions need not be identical. Equal entries are not always repeated. Compounds without any hit were thinned out: in the full panel of roughly 83,000, 20% have a hit.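 Single-concentration screen, 48 h exposure, 96-well plates. Endpoint: percent growth. Below 10 = active.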 Calls of active or inactive are those of the source.

Tested on: SN12C renal
Assay: NCI-60 one-dose screen, 48 h (100 = growth as untreated, 0 = no growth, -100 = all killed)
Conditions: 10 µM
Description: Growth inhibition of the SN12C human tumor cell line is measured as a screen for anti-cancer activity. Cells are grown in 96 well plates and exposed to the test compound for 48 hours. Compounds are tested at a single concentration, which is 10^-5 M for most compounds. The reported endpoint is percent growth (GI% or GIPRCNT), where numbers from 0 - 100% represent growth inhibition, and numbers from -100% - 0 represent cell death. For example, a value of 40 represents 60% growth inhibition. A value of 0 means no net growth occurred over the course of the experiment. A value of -40 indicates 40% of cells at the beginning of the experiment died by the end of the experiment. A value of -100 means all cells are dead at the end of the experiment.
NCI-60 Human Tumor Cell Lines Screen was performed using the standard one-dose NCI protocol, which is described in more detail at https://dtp.cancer.gov/discovery_development/nci-60/default.htm.
Compounds with GIPRCNT values below 10 were considered active. Activity score was based on GIPRCNT using the following formula: […]
Score is 0 for GIPRCNT values of 100 or above, 50 for GIPRCNT values of 0, and 100 for GIPRCNT values of -100.

Compound	growth
O=C(O)CCCc1ccc(N(CCCl)CCCl)cc1	82.9% (inactive) and 86.8% (inactive)

Same assay, conditions: 10 µM unless noted

Compound	growth
COc1ccc(/C=C(/C)[N+](=O)[O-])cc1OC	-1.3% (active) and 25.2% (inactive)
O=C(O)C(F)F	104% (inactive)
CCCCn1c(=O)c(C(=O)NCc2ccccc2Cl)c(O)c2ccccc21	76.7% (inactive)
CCCC(C)SP(=S)(SC(C)CCC)SC(C)CCC (stereo not given)	108% (inactive)
Nc1ccc2c(c1)Cc1cc(N)ccc1-2	90.5% (inactive)
CN(C)C(=S)SSC(=S)N(C)C	106% (inactive) and 94.8% (inactive)
C[C@@]12CCCc3coc(c31)C(=O)c1cc3c(cc12)C(=O)C1=C(NCCS1(=O)=O)C3=O	-79.3% (active)
C[C@]12CCC(=O)C[C@@H]1CC[C@@H]1[C@@H]2CC[C@]2(C)[C@@H](OC(=O)N(CCCl)N=O)CC[C@@H]12	24% (inactive)
N#CCC(=O)c1ccccc1	109% (inactive)
CC1=CC(=O)CCC12CCOC2=O (stereo not given)	95.2% (inactive)
C=CC[PH+](c1ccccc1)c1ccccc1.C=CC[PH+](c1ccccc1)c1ccccc1.[Pt+2].[S-]c1nc2ccccc2[nH]1.[S-]c1nc2ccccc2[nH]1	-4.98% (active)
Oc1ccccc1C=NCCN=Cc1ccccc1O	102% (inactive)
CCCN1C(=O)NC(=O)C(CC)(N2C(=O)c3c(F)c(F)c(F)c(F)c3C2=O)C1=O (stereo not given)	-72.7% (active)
O=S(OO)c1cc(Cl)c(O)c(Cl)c1 (stereo not given)	101% (inactive)
Cc1cc[n+](CCc2ccccc2)cc1	102% (inactive) and 105% (inactive)
O=C(O)c1cc([N+](=O)[O-])cc([N+](=O)[O-])c1	97.5% (inactive)
[N-]=[N+]=CC(=O)CCC(=O)C=[N+]=[N-]	107% (inactive)
CCC(=O)C(CC(C)N1CCCCCC1)(c1ccccc1)c1ccccc1 (stereo not given)	97.8% (inactive)
CC(=O)C(N)Cc1ccccc1 (stereo not given)	95.7% (inactive)

Compound	growth
Cn1cc(C(=O)C[n+]2ccccc2)c2ccccc21	101% (inactive)
O=C1NC(=O)C(=Cc2ccccc2)C(=O)N1	89.7% (inactive) and 102% (inactive)
Cc1ccc(P(=O)(O)O)cc1	97.7% (inactive)
C/C=C(/C)C(=O)O[C@H]1CC[C@@]2(C)[C@@H]3CC[C@H]4[C@]5(O)C[C@H](O)[C@@]6(O)[C@@H](CN7C[C@@H](C)CC[C@H]7[C@@]6(C)O)[C@]5(O)C[C@@]42O[C@@]13O	115% (inactive)
C=CC1CN2CCC1CC2C(O)c1ccnc2ccccc12 (stereo not given)	109% (inactive)
Cc1cc(N(CCCl)CCCl)ccc1C=Nc1ccc(-c2csc(-c3ccccc3)n2)cc1	64.4% (inactive)
CCN1C(=O)CC(=O)N(CC)C1=S	99.3% (inactive)
O=[N+]([O-])c1ccc2scc3c4ccccc4nc-3c2c1	-36% (active)
CC1(C)S[C@H]2CC[C@H]3OC(=O)[C@@H]1N23	119% (inactive)
Cc1c(C)c(N)c(C)c(C)c1N	72.6% (inactive)
C[C@]12CC[C@H]3[C@@H](C[C@@H]4SC(Nc5cccc(F)c5)=N[C@@]45CC(=O)CC[C@]35C)[C@@H]1CCC2=O	28.5% (inactive)
COc1cc2c(c(OC)c1OC)-c1ccc(O)cc1[C@@H](NC(C)=O)CC2	29.1% (inactive) and 26.9% (inactive)
Oc1cc(N2CC2)c(O)cc1N1CC1	12.7% (inactive)
O=c1[nH]c(=O)[nH]c(=O)[nH]1	120% (inactive)
CCCC[C@H]1C(=O)O[C@H](C)[C@H](NC(=O)c2cccc(NC=O)c2O)C(=O)O[C@@H](C)[C@@H]1OC(=O)CC(C)C	59.6% (inactive)
Cc1cc2c(cc1-c1ccnc(/C=C/C(=O)O)c1)C(C)(C)CCC2(C)C	88% (inactive)
COc1ccn(C)c(=O)c1C#N	105% (inactive)
O=C(O)CNCP(=O)(O)O	101% (inactive)
O=[N+]([O-])c1ccc(CI)cc1	60% (inactive)

Same assay, conditions: 75 µM

Compound	growth
O=C(O)CCCc1ccc(N(CCCl)CCCl)cc1	41.2% (inactive)
